Laboratory results: PubChem BioAssay (EPA / NIEHS)
“And” between values parts separate entries of the source, which are not always exact repeats. Identical values can stand only once. Results filed as inconclusive are left out. A structure can be active in one record and inactive in another. The source made the active and inactive calls. How the source made its calls, unless noted: active means hit-call score of the fitted dose curve at least 0.9, where 1 is the maximum; inconclusive means response in the unintended direction; inactive means score below 0.9.

What was measured:
IYD (gene 389434) = assay: CCTE_GLTED_hIYD: CCTE's human Iodotyrosine Deiodinase (xIYD) Inhibition Assay, Great Lakes Toxicology and Ecology Division (GLTED) Lab (AID 2284317);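 further: cell-free human IYD enzyme made in baculovirus insect cells; iodide freed from monoiodotyrosine measured by cerium arsenite color change at 420 nm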
How it was run: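 Absorbance change at 420 nm from the iodide-catalysed cerium-arsenic reaction reports free iodide released by human IYD from monoiodotyrosine. Enzyme, substrate and chemical are incubated 3 h; loss of signal is fitted relative to DMSO baseline.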

[1] = CCTE_Deisenroth_5AR_NBTE_donor: CCTE's 5alpha-reductase NanoBRET Target Engagement Assay […], Deisenroth Lab (AID 2284319; active means hit-call score of the fitted dose curve at least 0.9, where 1 is the maximum; inactive means score below 0.9); details: actives raise or lower the signal
How it was run: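 In this secondary endpoint, donor luminescence from SRD5A2-NanoLuc in transfected HEK293T flags artifacts. Test chemical (10 nM - 29.9 uM) is present five hours, tracer the last two; mock-tracer wells run plate-matched; data fitted bidirectionally against DMSO.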

[2] = CCTE_Deisenroth_5AR_NBTE_acceptor: CCTE's 5alpha-reductase NanoBRET Target Engagement Assay - Autofluorescence Screen, Deisenroth Lab (AID 2284321; active means hit-call score of the fitted dose curve at least 0.9, where 1 is the maximum; inactive means score below 0.9;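 further: compound fluorescence in the acceptor channel under 460 nm excitation flags autofluorescence artifacts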); details: actives raise or lower the signal
How it was run: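 Acceptor fluorescence intensity was read as an artifact-detection endpoint. Test chemicals at an assumed nominal 100 uM were excited at 460 nm across three independent runs. Activity was fitted bidirectionally against DMSO.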

SRD5A2 (gene 6716) = assay: CCTE_Deisenroth_5AR_NBTE_ratio: CCTE's 5alpha-reductase NanoBRET Target Engagement Assay - Ratio, Deisenroth Lab (AID 2284322; active means hit-call score of the fitted dose curve at least 0.9, where 1 is the maximum; inactive means score below 0.9); details: actives raise or lower the signal
How it was run: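 HEK293T transiently expressing SRD5A2-NanoLuc; cells exposed to chemical (8-point, 10 nM - 29.9 uM) for 5 h total, testosterone tracer added for final 2 h. NanoBRET acceptor/donor ratio (650/460 nm), bidirectional fit vs DMSO.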

[3] = VALA_TUBHUV_Agonist_CellCount: Viability Assessment in the VALA Sciences human Umbilical Vein Endothelial Tubule Formation (TUBHUV) Agonism Assay (AID 2284309)
How it was run: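 HUVEC co-cultured 1:3 with HDF for 3 days in 10 ng/ml VEGF, then compounds added in VEGF medium for a further 3 days (72 h). Nuclear-stain/CD31 imaging cell count. Positive-direction fit versus 0.1% DMSO vehicle.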

[4] = VALA_TUBIPS_Agonist_TubuleLength: VALA Sciences human iPS-derived Endothelial Tubule Formation (TUBIPS) Agonism Assay (AID 2284311)
How it was run: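 Human iPS-derived endothelial cells were exposed to compound for 72 h. Tubule formation was imaged by high-content fluorescence and scored as gain of signal relative to DMSO vehicle (agonist mode).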

[5] = VALA_TUBIPS_Antagonist_TubuleLength: VALA Sciences human iPS-derived Endothelial Tubule Formation (TUBIPS) Antagonist Assay (AID 2284313)
How it was run: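 Cells grown 3 days with 10 ng/ml VEGF, then exposed to compounds in VEGF medium for another 3 days. After fixation, nuclear stain and CD31 immunofluorescence imaging gave mean total tubule length against 0.1% DMSO; suramin (100 uM) inhibition control.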

[6] = VALA_MIGHUV2_WoundArea: VALA Sciences human Umbilical Vein Endothelial Cell Migration (MIGHUV) Assay, Area of Scratch Wound after Recovery (AID 2284316)
How it was run: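 HUVEC seeded at 9000 cells/well, scratched after 24 h; test chemical added within 30 min, 6-point concentration response in triplicate (0.1% DMSO vehicle). After 24 h wound recovery, cells fixed and Hoechst-stained nuclei in wound area imaged; Cytochalasin D reference control.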

[7] = VALA_TUBHUV_Antagonist_TubuleLength: VALA Sciences human Umbilical Vein Endothelial Tubule Formation (TUBHUV) Antagonism Assay (AID 2284325)
How it was run: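 HUVEC–HDF co-culture (1:3) pre-grown 3 days with 10 ng/ml VEGF, then 3 days with compound plus VEGF. Fixed, nuclear and CD31 stained; total tubule length by imaging versus 0.1% DMSO; suramin 100 uM positive control.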

[8] = VALA_MIGHUV1_ScratchOnly_WoundArea: VALA Sciences human Umbilical Vein Endothelial Cell Migration (MIGHUV) Assay, Area of Scratch Wound Inhibited Recovery (AID 2284336)
How it was run: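 HUVEC monolayers (9000 cells/well) were scratched after 24 h, dosed within 30 min (six concentrations, triplicate, 0.1% DMSO), allowed 24 h recovery, then fixed. Hoechst-stained nuclei in the wound imaged; cytochalasin D as reference.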

[9] = VALA_TUBHUV_Agonist_TubuleLength: VALA Sciences human Umbilical Vein Endothelial Tubule Formation (TUBHUV) Agonism Assay (AID 2284337)
How it was run: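 HUVEC co-cultured with fibroblasts (1:3) 3 days in 10 ng/ml VEGF, then 3 days with compound plus VEGF; 0.1 % DMSO neutral control. Fixed, nuclear and CD31 stained; tubule length by fluorescence imaging.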

[10] = CCTE_Mundy_HCI_iCellGluta_NOG_NeuriteLength: CCTE's Neurite Outgrowth Assay in iCellGluta cells for Neurite Length, Mundy Lab (AID 2284318)
How it was run: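 Automated high-content imaging of betaIII-tubulin (Alexa Fluor-488) and Hoechst-stained cells gave neurite length, normalized to the DMSO baseline.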

TTR (gene 7276) = assay: CCTE_GLTED_hTTR_0.5uM: CCTE's human Transthyretin (hTTR) Inhibition Assay, with 0.5uM TTR, Great Lakes Toxicology and Ecology Division (GLTED) Lab (AID 2284320; active means hit-call score of the fitted dose curve at least 0.9, where 1 is the maximum; inactive means score below 0.9)
How it was run: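 Cell-free displacement assay in which human TTR at 0.5 uM was incubated with test chemical for 2 h. Displacement of the ANSA probe was read by fluorescence at 380 nm excitation/475 nm emission. Loss of signal was fitted in the positive direction versus DMSO.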

[11] = IUF_NPC2-5_viability_120hr: Viability Assessment at 120 hours in the Leibniz Research Institute for Environmental Medicine (IUF) Neural Progenitor Cell Migration and Differentiation Assay (NPC2-5) (AID 2284312; active means hit-call score of the fitted dose curve at least 0.9, where 1 is the maximum; inactive means score below 0.9)
How it was run: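 Alamar blue resorufin fluorescence read after 5 days of differentiation, with compound present from day 0 and replenished at day 3. Primary hNPC spheres on laminin-coated plates, 37C; seven concentrations plus solvent control, fitted against DMSO.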

[12] = TAMU_PeakParms_SingleDonor1434_Asystole: Texas A&M University (TAMU) 1.5-hr Human Induced Pluripotent Stem Cell (iPSC)-derived Cardiomyocytes Calcium (Ca+2) Flux Assay for Cardiotoxicity: Asystole (quiescence of beating) (AID 2284328)
How it was run: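 Average Ca2+-flux peak frequency (beats/s) was recorded in single-donor iPSC-derived cardiomyocytes after 90 min exposure (0.2–100 uM final, 0.5% DMSO). Asystole POD set as EC95 against DMSO, no preprocessing.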

[13] = IUF_NPC1_cytotoxicity_72hr: Cytotoxicity Assessment at 72 hours in the Leibniz Research Institute for Environmental Medicine (IUF) Neural Progenitor Cell Proliferation Assay (NPC1) (AID 2284332);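 further: rising LDH signal means more cytotoxicity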
How it was run: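 Spheres of primary human neural progenitors are plated one per well on day 0 in growth-factor medium and dosed at once. After three days at 37C, supernatant LDH is measured fluorimetrically via resazurin reduction.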

[14] = test system: Brachyury (BRA) Protein Expression, Deisenroth Lab, TBXT (gene 6862); assay: CCTE_Deisenroth_DEVTOX-GLR_legacy_Bra: (Legacy) CCTE's DevTox GLR-Endo Assay Evaluation of Brachyury (BRA) Protein Expression, Deisenroth Lab (AID 2284329; active means hit-call score of the fitted dose curve at least 0.9, where 1 is the maximum; inactive means score below 0.9)
How it was run: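 Human pluripotent RUES2-GLR line was exposed twice during 48 h differentiation to a 10-point series, 1 nM - 200 uM. Fraction of Bra-positive cells was scored by imaging against pluripotent baseline and fitted after 0.2% DMSO subtraction.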

[15] = CCTE_Deisenroth_DEVTOX-GLR_legacy_CellCount: (Legacy) Viability Assessment in CCTE's DevTox GLR-Endo Assay, Deisenroth Lab (AID 2284331; active means hit-call score of the fitted dose curve at least 0.9, where 1 is the maximum; inactive means score below 0.9); details: actives raise or lower the signal
How it was run: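 Seed RUES2-GLR 24 h; differentiate 48 h, dosing at 0 and 24 h; fix, stain nuclei; image 5 fields/well; count nuclei. Conc. 1 nM - 200 uM, single technical replicate, n=4 experiments; bidirectional fit vs 0.2% DMSO.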

CC(C)(C)c1ccc(O)c(C(C)(C)C)c1
AC50 (IYD (gene 389434)): 100 µM (active)

O=[N+]([O-])c1ccc(O)cc1
outcome [1]: inactive | outcome [2]: inactive | AC50 (SRD5A2 (gene 6716)): 71.2 µM (active)

O=C(O)Cc1cc(I)c(Oc2cc(I)c(O)c(I)c2)c(I)c1
outcome [3]: inactive | outcome [4]: inactive | outcome [5]: inactive | outcome [6]: inactive | outcome [7]: inactive | outcome [8]: inactive | outcome [9]: inactive

OCCC(F)(F)C(F)(F)C(F)(F)C(F)(F)C(F)(F)C(F)(F)C(F)(F)C(F)(F)F
outcome [10]: inactive

CCOC(=O)CC(O)(CC(=O)OCC)C(=O)OCC
outcome [1]: inactive | outcome [2]: inactive | outcome (SRD5A2 (gene 6716)): inactive

C=C(C)C(=O)OCCC(F)(F)C(F)(F)C(F)(F)C(F)(F)C(F)(F)C(F)(F)F
outcome [10]: inactive

FC(F)(I)C(F)(F)C(F)(F)C(F)(F)C(F)(F)C(F)(F)I
AC50 (TTR (gene 7276)): 1.91 µM (active) and 1.88 µM (active)

CC#C[C@]1(O)CC[C@H]2[C@@H]3CCC4=CC(=O)CCC4=C3[C@@H](c3ccc(N(C)C)cc3)C[C@@]21C
outcome [11]: inactive | AC50 [10]: 50 µM (active) | outcome [10]: inactive | outcome [12]: inactive | outcome [13]: inactive

c1ccc2c(c1)ccc1ccccc12
outcome [12]: inactive

c1ccc2c(c1)Cc1ccccc1-2
outcome [12]: inactive

CCN(CC)CCNc1ccc(CNC=O)c2sc3ccc(OC)cc3c(=O)c12
outcome [1]: inactive | outcome [2]: inactive | outcome (SRD5A2 (gene 6716)): inactive

CC1=C(/C=C/C(C)=C/C=C/C(C)=C/C(=O)O)C(C)(C)CCC1
outcome [11]: inactive | AC50 [14]: 11.7 µM (active) | AC50 [15]: 4.44 µM (active) | outcome [13]: inactive

CC(C)(C)c1cccc(C(C)(C)C)c1O
AC50 (IYD (gene 389434)): 100 µM (active)

c1ccc2cc3c(ccc4ccccc43)cc2c1
outcome [12]: inactive
